# Laboratory results taken from PubChem BioAssay AID1671190 (National Center for Advancing Translational Sciences (NCATS), 2021).
# The campaign covered roughly 580,000 compounds. About 6,100 (1.1%) were called active. Not shown: some 15% with an inconclusive outcome. Calls follow the shape of the dose curve; as a rule, active = well fitted inhibition curve with a large enough effect; inconclusive = small, poorly fitted or top-dose-only effect, or another doubt; inactive = no such curve, though single readings can be large or run the other way. The full list was thinned out, with actives kept by preference.
# Biological target: Polyunsaturated fatty acid lipoxygenase ALOX12 (Homo sapiens) (UniProt P18054)
# Assay: Primary qHTS assay for inhibitors of human arachidonate 12S-lipoxygenase (ALOX12): Round 2
# Settings: purified 12hLO, xylenol orange hydroperoxide absorbance; series mostly up to 108 µM; activity change, negative = inhibition: at the top concentration
# In short: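 Purified human 12hLO at 150 nM in 25 mM Hepes, 0.01% Triton X-100, pH 7.0, preincubated 15 min at room temperature with compound. Reaction started with 40 uM arachidonic acid, 30 min at room temperature. Hydroperoxide measured by Fe-xylenol orange, 573/405 nm absorbance ratio.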
# % is scaled to controls: 0 for no effect and ±100 for the full control effect; potency is read from the fitted curve at half-maximal effect.
# Sequence of Polyunsaturated fatty acid lipoxygenase ALOX12 (Homo sapiens) (P18054 whole entry, looked up): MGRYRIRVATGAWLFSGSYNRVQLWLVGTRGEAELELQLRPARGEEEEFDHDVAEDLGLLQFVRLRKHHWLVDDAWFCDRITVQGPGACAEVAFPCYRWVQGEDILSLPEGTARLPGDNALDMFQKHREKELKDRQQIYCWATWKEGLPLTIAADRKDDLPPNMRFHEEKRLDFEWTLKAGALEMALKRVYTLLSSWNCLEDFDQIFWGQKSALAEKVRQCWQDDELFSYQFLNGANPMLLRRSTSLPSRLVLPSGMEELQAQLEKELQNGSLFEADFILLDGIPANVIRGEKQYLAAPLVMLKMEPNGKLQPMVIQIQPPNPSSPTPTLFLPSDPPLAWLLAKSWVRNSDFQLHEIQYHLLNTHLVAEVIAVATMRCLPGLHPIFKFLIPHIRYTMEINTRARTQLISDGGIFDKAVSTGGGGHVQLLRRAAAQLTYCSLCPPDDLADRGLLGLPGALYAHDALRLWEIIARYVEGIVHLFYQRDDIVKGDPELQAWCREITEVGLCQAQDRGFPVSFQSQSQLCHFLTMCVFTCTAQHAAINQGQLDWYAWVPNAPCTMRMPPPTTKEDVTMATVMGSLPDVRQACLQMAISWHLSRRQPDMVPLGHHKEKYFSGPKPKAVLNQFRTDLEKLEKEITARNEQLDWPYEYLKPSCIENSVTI
Structure (SMILES),"activity change, negative = inhibition",Potency
Cc1nc(-c2cccnc2)sc1CCNS(=O)(=O)c1cccs1,-2.94% (inactive),–
[O-]/[N+](=C\c1ccc2ccccc2n1)c1ccccc1,–,11.2 µM (active)
Cc1ccc(C2(C(=O)N3C[C@@H](CN4CCCCC4)[C@@H](CO)C3)CC2)cc1,-8.28% (inactive),–
CNc1cc(-c2c(C)noc2C)ncn1,-26.5% (inactive),–
COc1ccc(OCc2n[nH]c(=S)n2N)cc1,–,15.8 µM (active)
O=C(CCNc1c(-c2ccc(F)cc2)nc2cnccn12)Nc1ccc2c(c1)OCO2,-7.67% (inactive),–
COC(=O)C1=C(C)N(Cc2ccccc2C(F)(F)F)C(=NCC2CC2)NC1c1cccc(Cl)c1 (stereo not given),-22% (inactive),–
CCc1ccccc1NC(=O)Nc1c(NC2CCCC2)c2ccccc2oc1=O,3.81% (inactive),–
Cc1ccc(C(=O)NC(C)C)c(Cl)c1,25.9% (inactive),–
O=C(NCCCNC(=O)c1nc2ccccc2c(=O)[nH]1)c1cccnc1,44.5% (inactive),–
CC1(C)CC(=O)C(CCS(=O)(=O)OCC(F)(F)C(F)F)(CCS(=O)(=O)OCC(F)(F)C(F)F)C(=O)C1,2.97% (inactive),–
NC1=C([N+](=O)[O-])C(c2ccccc2)C2=C(CCCC2=O)O1 (stereo not given),10.4% (inactive),–
NC(=O)Cc1csc(NC(=O)CCc2ncc(-c3ccc(Cl)cc3Cl)o2)n1,5.2% (inactive),–
Cc1noc(/C=C/c2ccco2)c1S(=O)(=O)N1CCC(C(=O)Nc2ccc(Cl)cn2)CC1,-15.1% (inactive),–
Cc1cccc(NC(=S)NCCc2ccc(F)cc2)c1C,–,39.8 µM (active)
O=C1C=C(c2cccc(Cl)c2O)C[C@@H](c2ccc(F)cc2)C1,-27.3% (inactive),–
Clc1ccccc1CSc1nnc(-c2ccco2)c(-c2ccco2)n1,–,3.55 µM (active)
O=C(NC1CCN(Cc2ccccc2)C1)c1cc2ccccc2oc1=O (stereo not given),–,inactive
Cc1ccc(-c2nc(SCc3ccc(Br)cc3)n3[nH]c(=O)cc3n2)cc1,–,31.6 µM (active)
Cc1cccc(-c2cc(C(=O)NCC3CCCO3)c3ccccc3n2)c1 (stereo not given),-41.8% (inactive),–
O=C(NC(c1ccccc1)c1cc2ccccc2o1)C1CCCC1 (stereo not given),-10.2% (inactive),–
CCC1c2nccn2CCCN1C(=O)c1ccc(Cn2cncn2)o1 (stereo not given),49% (inactive),–
N#Cc1ccc(OCC(O)CNCCC2=CCCCC2)cc1 (stereo not given),5.82% (inactive),–
CCc1cccc2c(C(=O)CSc3nnnn3C3CC3)c[nH]c12,-22.2% (inactive),–
COC(=O)C[C@H]1C=C[C@@H](NS(=O)(=O)c2ccc(C)cc2)[C@@H](CO)O1,5.66% (inactive),–

Structure (SMILES),"activity change, negative = inhibition",Potency
CC1CCCCN1C(=O)Cn1c(=O)oc2cc(S(=O)(=O)N3CCCCC3)ccc21 (stereo not given),1.67% (inactive),–
O=C(NC1CCCCCC1)C1CCN(C(=O)c2ccc(Cl)cc2)CC1,240% (inactive),–
Cc1cc(C)n(CCC(=O)NCC2CCN(c3cc(-c4ccc(F)cc4)[nH]n3)CC2)n1,43% (inactive),–
Oc1ccc(O)c([S+]2CCCC(C3CCCCC3)C2)c1 (stereo not given),–,17.8 µM (active)
O=C(Nc1ccc2nc(SCCOc3ccccc3)sc2c1)c1ccco1,-28.3% (inactive),–
CN(CCCNC1CCC2(CCNCC2)CC1)c1ccccc1,–,10 µM (active)
CC(C)C(=O)N/N=C/c1ccc(Cl)cc1,-13.7% (inactive),–
CN(Cc1ccon1)C(=O)c1coc(COc2ccc(F)cc2Cl)n1,38.2% (inactive),–
CCN1CCC2(CC1)N=C(c1ccc(F)cc1)C(=S)N2C(=O)c1ccc(C)cc1,–,50.1 µM (active)
CCN(Cc1nc2ccccc2c(=O)[nH]1)C(=O)Cc1csc(-c2ccc(C)cc2C)n1,3.87% (inactive),–
CC(C)c1ccc(NC(=O)c2ccc3c(Cl)c4c(nc3c2)CCCC4)cc1,-5.67% (inactive),–
CCc1nnc2sc(-c3cccc(NC(=O)Cc4ccccc4)c3)nn12,9.63% (inactive),–
O=C(COC(=O)CNC(=O)c1cccc(Cl)c1)Nc1ncc(C(F)(F)F)cc1Cl,-24.8% (inactive),–
COc1ccc(Cc2nnc(SCc3nc4ccccc4c(=O)[nH]3)n2CC(C)C)cc1,5.98% (inactive),–
Cc1ccc(-c2nnc3c4ccccc4c(C)nn23)cc1NC(=O)c1cccc(Br)c1,0% (inactive),–
NC(=O)c1cccc(NC(=O)c2cccc3cccnc23)c1,-20.1% (inactive),–
Cc1cnc(-c2ccncc2)n1CCN,–,3.55 µM (active)
CCOC(=O)c1c(NC(=O)c2ccc(S(=O)(=O)N3CCCC(C)C3)cc2)sc2c1CCN(C(C)C)C2 (stereo not given),-18.9% (inactive),–
CC(C)OCC(O)Cn1c(NCc2ccccc2)nc2c1c(=O)[nH]c(=O)n2C (stereo not given),-13.5% (inactive),–
Cc1cc2ccccc2n1CC(=O)NCc1ccc(C(N)=O)cc1,19.6% (inactive),–
O=C(CCc1ncc(-c2ccccc2)o1)Nc1nc2ccccc2s1,-24.4% (inactive),–
COC(=O)c1ccccc1NS(=O)(=O)c1ccc2c(c1)CCCN2C(C)=O,-8% (inactive),–
CC1(C)[C@H](O[C@H]2O[C@H](C(=O)O)[C@@H](O)[C@H](O)[C@H]2O[C@@H]2O[C@H](C(=O)O)[C@@H](O)[C@H](O)[C@H]2O)CC[C@@]2(C)[C@H]1CC[C@]1(C)[C@H]2C(=O)C=C2[C@H]3C[C@@](C)(C(=O)O)CC[C@]3(C)CC[C@]21C,–,8.63 µM (active)
CCn1nc(C(=O)N(C)Cc2cnn(-c3ccccc3)c2)c2ccccc2c1=O,44.5% (inactive),–
CCC(CO)Nc1nc2c(c(=O)n(C)c(=O)n2C)n1Cc1c(Cl)cccc1Cl (stereo not given),-8.11% (inactive),–

Structure (SMILES),"activity change, negative = inhibition",Potency
CCc1nc2nc3c(cn2n1)C(=O)CC(c1ccc(Cl)cc1)C3 (stereo not given),-5.2% (inactive),–
COc1cc(Nc2nc3ccccc3nc2NS(=O)(=O)c2ccc(C)cc2)cc(OC)c1,-0.377% (inactive),–
Cc1oc(-c2ccccc2)nc1Cn1ncc2ccccc2c1=O,-5.85% (inactive),–
COc1cccc(NC(=O)C2(C#N)CCCC2)c1,43.9% (inactive),–
CCCC1CCC(=NNC(=S)NCCc2ccccc2)CC1 (stereo not given),–,44.7 µM (active)
O=C1CC(c2ccc(C(F)(F)F)cc2)c2sc(C(=O)O)c(-c3ccccc3)c2N1 (stereo not given),-20.3% (inactive),–
CCN(CC)C(=O)C1=C(C)N=C2SC=C(CC(=O)NCc3ccco3)N2C1c1ccccc1F (stereo not given),44.2% (inactive),–
COc1ccc(C)cc1Nc1nc(C)nc2c1oc1ccccc12,–,35.5 µM (active)
O=C(O/N=C1\CCCc2oc3c(c21)CCCC3)c1ccc(Cl)c(Cl)c1,9.98% (inactive),–
O=C1CCN(C(=O)C2CCN(C(=O)C3COc4ccccc4O3)CC2)CCCCCCN1 (stereo not given),54.9% (inactive),–
CN(C)S(=O)(=O)c1cccc(-c2nn(-c3ccccc3)cc2/C=C2\SC(=S)N(CC(=O)O)C2=O)c1,–,39.8 µM (active)
COc1ccc(C(C#N)=C2C=CC(=NO)c3ccccc32)cc1,–,39.8 µM (active)
COc1ccc(Oc2ccc(NC(=O)Cn3ncc4ccc(OC)c(OC)c4c3=O)cc2)cc1,6.84% (inactive),–
COc1ccc(OC)c(NC(=O)/C=C/c2ccc(C)o2)c1,-4.21% (inactive),–
CCCCc1ccc(C(=O)Cn2nnc(-c3cccc(F)c3)n2)cc1,-34.4% (inactive),–
COc1ccc(OC(=O)CCc2ccc3c(c2)OCCO3)cc1,-53.4% (inactive),–
COc1ccc(-c2noc(C(=O)O)c2[C@@H](C)NS(=O)(=O)c2ccccc2)cc1,24.3% [at 176 µM] (inactive),–
O=[N+]([O-])/C=C/c1ccc2c(ccn2Cc2ccccc2)c1,-11.5% (inactive),–
CCCc1noc(CN2CCN(c3cc(C)nc(C(C)C)n3)CC2)n1,6.23% (inactive),–
O=C(NCc1ccc(Cl)cc1)c1cc(-c2ccc[nH]2)n[nH]1,–,31.6 µM (active)
O=C(Nc1ccccc1)Nc1cc(S(=O)(=O)N2CCOCC2)ccc1NCC1CCCO1 (stereo not given),23.8% (inactive),–
OC1CC([C@@H](Cc2ccccn2)NC2CCC3(CCNCC3)CC2)C1 (stereo not given in full),-5.73% (inactive),–
O=C(OC12CC3CC(CC(C3)C1)C2)c1ccc(NCc2cc(O)ccc2O)cc1,–,31.6 µM (active)
Cc1ccccc1Nc1scc(-c2ccc(Br)cc2)[n+]1-c1ccccc1C,-14% (inactive),–
COc1ccc(-c2ccccc2CN)cc1,23.2% [at 176 µM] (inactive),–

Structure (SMILES),"activity change, negative = inhibition",Potency
Cc1cccc(Oc2c(C(F)(F)F)oc3cc(OCC(=O)OCCC(C)C)ccc3c2=O)c1,11.5% (inactive),–
Cc1cc(C)cc(S(=O)(=O)n2cc3c(=O)n(C)c(=O)n(C)c3n2)c1,17.8% (inactive),–
N#Cc1ccc(OCC(=O)Nc2nc(-c3ccccn3)cs2)cc1,–,17.8 µM (active)
CCOC(=O)NC(CNC(=O)c1ccccc1OC)CC(C)C (stereo not given),-16% (inactive),–
CC1(C)C2CC[C@]3(C)C(CC=C4[C@@H]5C[C@@](C)(CO)CC[C@]5(C(=O)O)CC[C@]43C)[C@@]2(C)CC[C@@H]1O (stereo not given in full),15.7% (inactive),–
CC(C)(C)NC(=O)C(Sc1ccccc1)c1ccccc1 (stereo not given),-8.61% (inactive),–
Cc1ccc(N=C2NC(=O)/C(=C/C=C/c3ccco3)S2)cc1C,–,10 µM (active)
COc1cccc(NC(=O)c2ccc3c(c2)NC(C)(COc2ccccc2)CO3)c1 (stereo not given),-2.36% [at 176 µM] (inactive),–
Cc1cccc(C)c1NC(=O)C(c1ccc(C(F)(F)F)cc1)n1c(=O)c(-c2ccco2)nc2ccccc21 (stereo not given),–,14.1 µM (active)
Cc1ccc(CNCc2ccc3c(c2)OCO3)c(C)c1,–,44.7 µM (active)
CC(=O)CCC1=C(C)CCCC1(C)C,65.1% [at 176 µM] (inactive),–
CSc1ccc(/C=N/N2CCN(Cc3ccccc3Cl)CC2)cc1,-1.35% (inactive),–
Cc1cc(/C=N/n2cnnc2)c(C)n1-c1ccc2ncccc2c1,-25.8% (inactive),–
CC1(C)NC(=O)N(CCCC(=O)Nc2cccc3cccnc23)C1=O,0.0835% (inactive),–
CC(Oc1ccc(-c2ccccc2)cc1)C(N)=O (stereo not given),47.2% (inactive),–
Fc1ccccc1-c1n[nH]c2c1CN(Cc1cccc3c1OCO3)CC2,-12.2% (inactive),–
N#Cc1cccc(NC(=O)O[C@@H]2CO[C@H]3[C@@H]2OC[C@@H]3Nc2nccc(-c3ccccc3)n2)c1,8.46% (inactive),–
CCOc1ccccc1NC(=O)c1cnc2ccccc2n1,-89% (inactive),–
CC1CCCCN1C(C)CNC(=S)Nc1ccc(F)cc1F (stereo not given),-8.73% (inactive),–
O=C(c1ccc2ncccc2c1)N1CCC2(CC1)NCCc1c2[nH]c2ccccc12,30.9% (inactive),–
CCOC(=O)c1ccc(NC(=O)N2Cc3[nH]cnc3C[C@H]2c2nc(-c3ccc(Cl)cc3)no2)cc1,37.1% (inactive),–
COCCNC(=O)COc1ccc2c(C)c(Cc3ccccc3)c(=O)oc2c1C,-38.9% (inactive),–
Cc1ccc(/C=N/Nc2ccccc2C(F)(F)F)cc1,37.1% (inactive),–
O=C(Oc1ccc2cc(-c3ccccc3)c(=O)oc2c1)N1CCOCC1,-0.175% (inactive),–
Clc1cccc(CN2CCN(Cc3nnsc3Cl)CC2)c1,22.4% (inactive),–
